Article PMC4336329 (PLoS ONE, 2015)
The campaign covered roughly 310,000 compounds. About 14,000 (4.5%) showed an effect of 50% or more. Effects have a minus sign here. Only a selection was taken, and strong results are over-represented in it overall.

These molecules were tested against human ether-à-go-go-related gene (hERG) potassium channel (human, UniProt Q12809) (assay: primary screen, population patch clamp on CHO cells stably expressing hERG; higher = less effect of the substance).
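Further: peak tail current of the secondary pulse compared with the same well before compound.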

Sequence of human ether-à-go-go-related gene (hERG) potassium channel (Q12809 whole entry, looked up): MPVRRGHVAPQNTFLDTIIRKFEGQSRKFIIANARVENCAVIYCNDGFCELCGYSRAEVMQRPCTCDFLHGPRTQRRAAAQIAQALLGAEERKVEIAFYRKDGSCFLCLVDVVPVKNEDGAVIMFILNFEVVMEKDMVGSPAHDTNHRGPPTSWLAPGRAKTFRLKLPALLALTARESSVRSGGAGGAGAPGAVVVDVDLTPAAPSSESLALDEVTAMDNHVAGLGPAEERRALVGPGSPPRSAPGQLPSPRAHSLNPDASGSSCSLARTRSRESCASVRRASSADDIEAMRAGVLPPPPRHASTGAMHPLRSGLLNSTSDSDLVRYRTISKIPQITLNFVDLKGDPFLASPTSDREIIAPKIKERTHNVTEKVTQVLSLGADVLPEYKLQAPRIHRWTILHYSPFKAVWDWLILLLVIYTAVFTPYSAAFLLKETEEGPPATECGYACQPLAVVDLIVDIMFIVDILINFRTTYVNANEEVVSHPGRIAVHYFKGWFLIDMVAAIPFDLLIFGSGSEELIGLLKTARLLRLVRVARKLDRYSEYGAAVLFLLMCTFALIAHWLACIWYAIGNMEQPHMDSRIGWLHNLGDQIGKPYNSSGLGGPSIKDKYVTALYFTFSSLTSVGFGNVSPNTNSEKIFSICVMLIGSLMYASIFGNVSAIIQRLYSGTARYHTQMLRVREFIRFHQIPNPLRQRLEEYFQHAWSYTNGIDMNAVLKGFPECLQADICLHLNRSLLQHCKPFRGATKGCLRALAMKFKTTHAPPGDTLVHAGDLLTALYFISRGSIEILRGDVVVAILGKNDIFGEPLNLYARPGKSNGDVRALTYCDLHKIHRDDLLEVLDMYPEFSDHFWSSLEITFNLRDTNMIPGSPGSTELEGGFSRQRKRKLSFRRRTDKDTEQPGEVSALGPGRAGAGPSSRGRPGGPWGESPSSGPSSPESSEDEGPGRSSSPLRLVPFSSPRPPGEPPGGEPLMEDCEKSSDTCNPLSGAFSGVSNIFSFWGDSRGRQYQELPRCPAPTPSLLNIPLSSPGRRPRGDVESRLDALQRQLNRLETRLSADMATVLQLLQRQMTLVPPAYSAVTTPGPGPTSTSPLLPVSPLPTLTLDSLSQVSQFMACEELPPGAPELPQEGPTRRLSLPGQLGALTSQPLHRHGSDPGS

Compound	hERG current change (%, negative = inhibition) at 10uM [%]
OC(CNCc1ccccc1F)(c1ccc(F)cc1)c1ccc(F)cc1	-26.7
N/C(Cc1ccc(Cl)cc1Cl)=N\OC(=O)Cc1ccccc1	7.08
CCOc1ccc(C2CC(c3cccc(OC)c3OC)n3nnnc3N2)cc1Cl (stereo not shown)	-19.2
O=[N+]([O-])c1ccc(S(=O)(=O)Nc2ccc(-c3ccc(N4CCOCC4)nn3)cc2)cc1	-7.79
CCCCCOC(=O)Cn1c(=O)oc2ccccc21	0.0173
COc1ccc(CN2CCN(Cc3ccc(CO)o3)CC2CCO)cc1C (stereo not shown)	-8.64
COc1ccc(Cn2nnnc2C(c2cc3cccc(C)c3[nH]c2=O)N2CCOCC2)cc1 (stereo not shown)	-43.6
Cc1cc(C(=O)NNC(=O)c2cccc([N+](=O)[O-])c2)n[nH]1	18.9
CCOC(=O)c1cc(-c2ccc3c(c2)OCCO3)n[nH]1	20.3
COc1ccc(NC(=O)CSc2nc3c(sc4ccccc43)c(=O)n2CCCN2CCCC2)cc1	-30.8
CCCc1cc(=O)[nH]c(SC(C)C(=O)Nc2ccc3c(c2)OCCO3)n1 (stereo not shown)	-7.38
COc1ccc(-n2c(Cc3cccn3C)nnc2SCC(=O)N2CCCc3ccccc32)cc1	-13.9
COc1ccccc1CCN1CCCC(CN(C)C(=O)c2ccco2)C1 (stereo not shown)	-68.9
CC(=O)c1c(C)n(Cc2ccccc2)c2ccc(O)cc12	12.8
C/C=C(/C)C(=O)O[C@@H]1[C@H](OC(=O)C=C(C)C)c2c(ccc3ccc(=O)oc23)OC1(C)C	-0.258
CN(C)c1ccc(NC(=O)CN2CCN(CC(=O)Nc3ccc(F)cc3)CC2)cc1	-77.1
CC(C)N(N=Nc1ccc([N+](=O)[O-])cc1)C(C)C	8.18
Cc1ccc(C2(O)CN(c3ccccc3)C3=[N+]2CCS3)cc1.[Br-] (stereo not shown)	-32.6
Nc1cc(Nc2ccccc2)c2nonc2c1[N+](=O)[O-]	16.3
O=C1CN(C(=O)CSc2nc(-c3ccc(Cl)cc3)cs2)c2ccccc2N1	13.9
CC1CCN(CCOc2ccc(OCc3ccccc3)cc2)CC1.O=C(O)C(=O)O	-70.9
COc1ccc(CNC(=O)CN(C)S(=O)(=O)c2ccc(Cl)cc2)cc1	-20.4
COc1ccc(N2CCN(C(=O)C3CCCN(S(=O)(=O)c4cccc5cccnc45)C3)CC2)cc1 (stereo not shown)	-32.1
CCOC(=O)c1cn(CC)c2cc(F)c(F)cc2c1=O	3.48
O=C(O)C(Cc1ccccc1)N1C(=O)CCC1=O (stereo not shown)	14.4
Clc1ccc(Cl)c(OCCCCN2CCCCC2)c1	-59.2

Compound	hERG current change (%, negative = inhibition) at 10uM [%]
Cc1ccc(C)c(OCc2cc(C(=O)N3CCN(c4cnccn4)CC3)no2)c1	-81.7
Nc1ccc(C2(c3ccc(N)cc3)CCCCC2)cc1	22.1
O=C(Nc1ccccc1)C(O)C(O)C(=O)Nc1ccccc1 (stereo not shown)	16.8
CN(C)c1ccc(C(=O)Nc2ccc(S(=O)(=O)NC3=NCCCCC3)cc2)cc1	-5.38
Cc1cc2nnc(SCC(=O)Nc3cccc(S(=O)(=O)N4CCOCC4)c3)n2c2ccccc12	-14.4
Cc1ccc(-c2nn(-c3ccccc3)cc2CO)o1	-0.28
Cc1ccc(Cn2nnc3c(=O)[nH]c(C4CCN(S(=O)(=O)c5ccc(F)cc5)CC4)nc32)cc1	6.62
CC(=O)c1ccc(N2CCN(c3ccc(S(=O)(=O)NCCN(C)C)cc3[N+](=O)[O-])CC2)cc1	-23.2
O=C(COc1ccccc1)Nc1nnc(-c2ccccc2Cl)o1	8.56
CC1CCC[C@H](O)CCCCCc2cc(O)cc(O)c2C(=O)O1 (stereo partly shown)	5.64
CCOC(=O)C1(Cc2ccc(Cl)cc2)CCN(Cc2nccn2CC)CC1	-67.6
CCOC(=O)N1CCN(c2c(N3CCN(C(=O)OCC)CC3)c(=O)c2=O)CC1	-29.1
CCOc1ccc(CN(C)CC(=O)NCc2ccccc2)cc1	-76.1
CC(=O)NCCc1nc2cc(NC(=O)c3ccccc3)ccc2n1C	-25.6
O=C(Nc1cccc2ccccc12)/C(=C/c1ccc([N+](=O)[O-])cc1)NC(=O)c1ccccc1	-55.6
COC(=O)C1CCN(Cc2nnc(-c3ccccc3)o2)CC1	16.1
COC(=O)c1[nH]c2cc(OC)ccc2c1NC(=O)CN1CCN(c2cccc(C)c2)C(C)C1 (stereo not shown)	-0.154
COc1ccc(N2CCOCC2)c(NC(=O)c2cccnc2)c1	12.8
O=S(=O)(c1cccs1)N1CCCc2cccc(O)c21	7.34
CCCCN(CC)Cc1ccc(CNC(=S)Nc2ccccc2F)o1	-16.3
O=C(/C=C/c1ccccc1)OCc1cnc(Cl)s1	-6.4
Cn1nc(-c2ccccc2)c(C(=O)Nc2ccc(Cl)cc2)c1Cl	-12.7
Cc1ccc2oc(=O)c3cc(C(=O)N4CCN(C(=O)c5ccco5)CC4)sc3c2c1	-21.5
CCCn1c(N2CCN(C(=O)N3CCCCC3)CC2)nc2ccccc21.Cl	-20.4
CCOc1ccc(C(c2nnnn2C(C)(C)C)N2CCN(C(=O)c3ccco3)CC2)cc1 (stereo not shown)	-69.3
Cc1ccc2c(Cl)cc(Cl)c(OCc3c(C)noc3C)c2n1	8.92
